Screening data as filed in PubChem.
TGFb SMAD3 inh = TGF-b pathway inhibition. AID 588855. 410,000 compounds, 1.2% hits. Potency, µM (titrated, usually from 46.1 µM), without a hit: at the top dose activity, negative = inhibition, actives largely listed as inhibitors. HepG2 CAGA-GFP TGF-b/SMAD3 reporter, GFP fluorescence, 18 h; TGF-beta stimulated, 500 pg/mL final; further: on the % scale 0 is the no-effect control and ±100 the full control effect; nearly all actives have a fitted effect of over 65% in size
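HEPG2 CAGA-GFP cells (1000/well, DMEM with 1% FBS) were pre-incubated 2 h at 37 degrees C, given compound by pin tool, then stimulated with TGF-beta at 500 pg/mL final for 18 h before per-cell GFP fluorescence imaging.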
DT40 TDP1 CPT = growth inhibition of DT40 Tdp1-/-;hTDP1 cells with camptothecin (screen for TDP1 inhibitors); chicken DT40 Tdp1-/-;hTDP1 cells + 20 nM CPT, ATP luminescence, 48 h; 420,000 compounds, 12% hits; Potency, µM (doses to about 46.2 µM), for the others: at the highest dose activity change, negative = growth inhibition, most hits filed as inhibitors; further: on the % scale 0 is the no-effect control and ±100 the full control effect; nearly all actives have a fitted effect of over 55% in size
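Chicken DT40 Tdp1-/- cells complemented with human TDP1, 400 cells/well, exposed to compounds plus 20 nM camptothecin for at least 48 h at 37 C; viability read as ATP content by CellTiter-Glo luminescence.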
DT40 TDP1 no CPT = qHTS for Inhibitors of human tyrosyl-DNA phosphodiesterase 1 (TDP1): qHTS in cells in absence of CPT; 420,000 compounds, 15% hits; Potency, µM (doses to about 46.2 µM), for inactives: at the top dose activity change, negative = growth inhibition, actives largely listed as inhibitors; DT40 Tdp1-/- hTDP1 cells, no CPT, ATP luminescence, 48 h; further: on the % scale 0 is the no-effect control and ±100 the full control effect; nearly all actives have a fitted effect of over 55% in size
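DT40 Tdp1-/-;hTDP1 cells, no CPT (DMSO vehicle only), 400 cells/well; compounds pin-transferred; ≥48 hr, 37 °C; CellTiter-Glo 30 min RT dark, luminescence read.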
S2 tox = reduces viability in counter-screen for ATXN expression inhibitors; S2 cells (HEK-293 line with an ATXN2-luciferase reporter) viability, CellTiter-Fluor protease fluorescence, 24 h; Potency, µM (highest dose often 56.7 µM), hits mostly cytotoxic; 400,000 compounds, 0.49% hits; AID 651635; further: nearly all actives have a fitted effect of over 40% in size
HepG2 viability = counter-screen for TGF-b inhibitors: cytotoxicity in HepG2 cells | AID 588856 | Potency, µM (titrated, usually from 46.1 µM), inactives show top-dose activity change, negative = cytotoxicity, actives largely listed as cytotoxic | 410,000 compounds, 0.76% hits | HepG2 CAGA-GFP viability, ATP luminescence, 18 h
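CellTiter-Glo luminescence gave cytotoxicity after 18 hours at 37 degrees C. The cells were HepG2 CAGA-GFP in 1% FBS DMEM, stimulated with 500 pg/mL TGF-beta after compound addition. %Activity was normalised to no-cell wells (complete cell-killing) and DMSO (no toxicity), and curves were fitted and classified.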
ATXN2 expr inh = inhibitors of ATXN2 expression | 360,000 compounds, 0.72% hits | HEK-293 ATXN2-luciferase reporter, luminescence, 24 h | Potency, µM (highest dose often 57 µM), for inactives: at the highest dose activity change, negative = inhibition, usual class: inhibitors; further: on the % scale 0 is the no-effect control and ±100 the full control effect; nearly all actives have a fitted effect of over 55% in size
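qHTS (up to 57 uM final) was run with 24 h compound exposure of reporter cells at 37 °C. Each well was multiplexed: SteadyGlo luminescence measured ATXN2-luciferase expression after a fluorogenic Gly-Phe-AFC viability readout (25 uM final).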
Starred values were filed as active, the others as inactive; i = inactive; ? = inconclusive; · = not tested or not shown. Rows were chosen to be rich in hits. Some 17% of all compounds tested hit in one or more screens of this group. The call rests on the fitted dose curve; in most records, active means well fitted curve in the direction sought with a large enough effect; inconclusive means small, poorly fitted or top-dose-only effect, or another doubt; inactive means no such curve, though single readings can be large; an effect the other way counts as inactive or inconclusive. Potency means the concentration at half of the fitted maximal effect.

SMILES	TGFb SMAD3 inh	DT40 TDP1 CPT	DT40 TDP1 no CPT	S2 tox	HepG2 viability	ATXN2 expr inh
COc1ccc(CN2CCN(C(=O)c3ccc(S(=O)(=O)NCc4ccco4)cc3)CC2)cc1F	-8%	9.2µM*	?	i	-20%	-26%
O=C(Nc1cccc(F)c1)C1CCN(c2nc3ccccc3[nH]2)CC1	-2%	23µM*	?	·	4%	·
N=C(N)SCCc1cccc(CCSC(=N)N)c1	10%	16µM*	16µM*	i	-22%	6%
CN(C)c1ccc(CNS(=O)(=O)c2ccc3[nH]c4c(c3c2)CCCCC4)cc1	?	·	·	i	-41%	49%
CC(=O)N1CCCC(C)(C(=O)Nc2cccc(OC(C)C)c2)C1 (configuration not stated)	16%	-19%	4%	i	1%	14%
CC(C)c1nnc(NC(=O)CCC2CCCCC2)s1	1%	2%	8%	i	-15%	52%
CCc1cccc(C)c1NC(=O)COC(=O)C1CCN(S(=O)(=O)c2ccccc2)CC1	-1%	0%	-18%	i	3%	9%
O=C(CCCn1c(=O)oc2ccccc21)N1CCN(c2ccccn2)CC1	11%	4%	-2%	i	-5%	32%
COc1ccc(CCNC(=O)c2cc3c(F)cccc3s2)cc1OC	5%	?	?	?	-4%	?
CCCC(=O)OC[C@@H](OC(=O)CCC)[C@@H](OC(=O)CCC)[C@H](Cn1c2nc(=O)[nH]c(=O)c-2nc2cc(C)c(C)cc21)OC(=O)CCC	·	6.7µM*	6µM*	?	·	-12%
COc1cccc(/C=N/Nc2nc3ccccc3n3cnnc23)c1O	0%	5.8µM*	5.8µM*	i	-12%	?
COc1ccccc1NC(=O)c1ccc2nc(C)sc2c1	11%	-2%	-16%	i	1%	15%
COc1cccc(-c2cncnc2Nc2ccccc2)c1	·	-26%	?	·	·	·
CCN(CC)c1ccc2c(Cl)cc(=O)oc2c1	?	23µM*	-29%	·	-19%	-13%
Cc1c(C(=O)N(C)Cc2nc3ccccc3c(=O)[nH]2)oc2ccccc12	9%	?	23µM*	?	-7%	-25%
CCN(CC)CCCN=Cc1c(-c2ccccc2)[nH]n(-c2nc3ccccc3s2)c1=O	1%	-22%	?	i	6%	-13%
OC(CNc1ncnc2sccc12)c1ccccc1 (configuration not stated)	?	4.1µM*	5.2µM*	i	0%	-35%
CC(=O)N(Cc1c(C)nn(-c2ccccc2)c1Cl)c1ccc(Cl)cc1	2%	?	?	i	-45%	-13%
Cc1ccc(C(=O)N2c3ccc(F)cc3CCC2C)o1 (configuration not stated)	-6%	?	?	i	-5%	-1%
Cc1ccc(CN2C(=O)C3(c4ccccc42)N(c2ccc(C)c(Cl)c2)C(=O)CS3(=O)=O)cc1 (configuration not stated)	-15%	?	?	i	-31%	-1%
O=C(C(=Cc1ccccc1)CN1CCCCC1)c1ccccc1	?	0.73µM*	1.5µM*	8.4µM*	-101%	?
Cc1ccc(S(=O)(=O)N(C)c2ccc(C(=O)NCC(c3cccs3)N3CCOCC3)cc2)cc1 (configuration not stated)	2%	21µM*	?	i	-6%	-6%
CN(Cc1ccc(F)cc1)S(=O)(=O)c1nnc(NC(=O)c2ccccc2Br)s1	?	?	?	i	-49%	4%
COC(=O)c1ccc(NC(=O)C(=O)NCCc2sc(-c3cccc(F)c3)nc2C)cc1	-4%	12µM*	?	i	8%	4%
Cc1cc(C)cc(NC(=O)CCCn2c(=O)c3cccn3c3ccccc32)c1	11µM*	-11%	-13%	·	-52%	·
SMILES	TGFb SMAD3 inh	DT40 TDP1 CPT	DT40 TDP1 no CPT	S2 tox	HepG2 viability	ATXN2 expr inh
C/C=C(/C(=C/C)c1ccc(O)cc1)c1ccc(O)cc1	?	?	?	?	-96%	?
CCCCC/C=C\C/C=C\CCCCCCCC(=O)NC(C)c1ccccc1 (configuration not stated)	·	-15%	3%	i	·	-11%
Cc1ccc(/C=N/NC(=O)CN(Cc2ccccc2)S(=O)(=O)c2ccc3c(c2)OCCO3)cc1	-23%	-21%	-29%	i	-63%	-12%
COCCNC(=O)c1cccc(OC2CCN(C(C)COc3ccccc3)CC2)c1 (configuration not stated)	?	?	1%	i	-23%	-29%
O=c1c2c3c(sc2nc(NCCO)n1CCc1ccccc1)CCCCC3	?	5.8µM*	4.1µM*	i	-21%	3%
COc1ccccc1CCNC(=O)CCc1c(C)c2cc3c(C)coc3cc2oc1=O	-27%	16µM*	?	?	-27%	-26%
COc1ccc(CNc2nc3c(c(=O)n(Cc4ccc(Br)cc4)c(=O)n3C)n2C)cc1	-5%	?	21µM*	i	1%	-31%
COc1ccc(CCN2C(=O)COc3ccccc3C2C(=O)NC(C)(C)C)cc1OC (configuration not stated)	·	-2%	-14%	i	·	6%
NNC(=S)Nc1c(F)cc(F)cc1Br	0%	?	13µM*	i	-45%	2%
O=C(NC1CC1)c1cc2cc3ccccc3nc2s1	2%	23µM*	?	i	4%	32%
COc1[nH]c2ccc(F)cc2c1C(=O)OCC1CCN(CCNS(C)(=O)=O)CC1	35%	3%	1%	i	-5%	1%
O=C(NC(NC1CCS(=O)(=O)C1)C(Cl)(Cl)Cl)c1cccc(Cl)c1 (configuration not stated)	12%	-3%	-19%	i	-12%	-6%
CCOC(=O)/C=c1\s/c(=C\c2ccc(-c3ccccc3)cc2)c(=O)n1CC(=O)NCc1ccc2c(c1)OCO2	0%	9.2µM*	9.2µM*	i	0%	-5%
CCOC(=O)C1=NNC(C(=O)OCC)C1c1ccccc1 (configuration not stated)	?	?	2%	i	-3%	2%
O=C(Nc1ccc(F)c(C(F)(F)F)c1)Nc1nnc(-c2ccncc2)s1	·	·	·	·	·	-12%
